# Hit rate of the full screen: of about 39,000 compounds, about 220 (0.56%) showed activity. For the sample, actives were picked, then their nearest neighbours and some compounds at random. Unmarked numbers belong to inactive results.
# System: Escherichia coli K-12 BW25113
# Experiment: relative growth (OD600 normalised to plate interquartile mean) (fraction); higher = less growth inhibition, active = 0.2 or less
# Conditions: 50 µM; LB; incubation time: overnight (16-24 h)
# 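Also: Wild-type cells incubated without shaking, value is the mean of two biological replicates.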
row,Structure (SMILES),relative growth
1,CCCCCCCCCC(=O)O[C@@H]1[C@@H](C)[C@]2(O)[C@@H](C=C(CO)C[C@]3(O)C(=O)C(C)=C[C@@H]23)[C@@H]2C(C)(C)[C@@]12OC(=O)CCCCCCCCC,1.03
2,Oc1cc(Cl)ccc1Oc1ccc(Cl)cc1Cl,0.0446 (active)
3,CCOP(=S)(OCC)Oc1nc(Cl)c(Cl)cc1Cl,1.06
4,CCn1cnc2c(Nc3cccc(Cl)c3)nc(N[C@@H]3CCCC[C@@H]3N)nc21,0.943
5,CCCCOC(=O)c1ccccc1C(=O)OCCCC,1.11
6,CCCCCCCCCCCCCCCC[N+](C)(C)C.[Br-],0.0522 (active)
7,CO[C@@H]1C=C[C@@H]2[C@H]1N2CCO (stereo partly specified),0.968
8,CC1OC(OC2CC(O)C3(CO)C4C(O)CC5(C)C(C6=CC(=O)OC6)CCC5(O)C4CCC3(O)C2)C(O)C(O)C1O.O.O.O.O.O.O.O.O (stereo unspecified),1.01
9,CN1[C@@H]2CC[C@H]1C[C@H](O)C2,1
10,O=C([O-])Cc1ccccc1.[Na+],0.934
11,CC1OC(OC2CCC3(C=O)C4CCC5(C)C(C6=CC(=O)OC6)CCC5(O)C4CCC3(O)C2)C(O)C(O)C1O (stereo unspecified),1.15
12,C=C1[C@@H](C)[C@H]2[C@H](Cc3ccccc3)NC(=O)[C@]23[C@H](OC(C)=O)/C=C/[C@](C)(O)C(=O)[C@@H](C)C/C=C/[C@H]3[C@@H]1O,0.976
13,CN1CCOC[C@]2(CCCNC2)C1,0.994
14,O=S(=O)(O)O.Oc1cccc2cccnc12,0.0986 (active)
15,C[N+](C)(C)CCCCCCCCCC[N+](C)(C)C.[Br-].[Br-],1.05
16,COP(=S)(OC)Oc1ccc(Sc2ccc(OP(=S)(OC)OC)cc2)cc1,0.986
17,CCCN1CC(CSC)CC2c3cccc4[nH]cc(c34)CC21.CS(=O)(=O)O (stereo unspecified),1.15
18,OCC(Br)(Br)Br,1.02
19,CC1=C(O)C(=O)C=C2C1=CC=C1C2(C)CCC2(C)C3CC(C)(C(=O)O)CCC3(C)CCC12C (stereo unspecified),1.02
20,Cc1cc(O)c2c(=O)c3c(O)cc(O)c4c5c(O)cc(O)c6c(=O)c7c(O)cc(C)c8c1c2c(c34)c(c78)c65,1.61
21,CC(=O)Oc1ccc(Cl)c2cccnc12,0.0572 (active)
22,COc1cc2c(cc1OC)C13CCN4CC5=CCOC6CC(=O)N2C1C6C5CC43 (stereo unspecified),1.05
23,CCCCCCCCCCCCCCCC[n+]1ccccc1.[Cl-],0.0713 (active)
24,CN(C)[C@@H]1C(=O)[C@@H](C(N)=O)C(=O)[C@@]2(O)C(=O)[C@H]3C(=O)c4c(O)ccc(Cl)c4[C@@](C)(O)[C@H]3C[C@@H]12,0.037 (active)

row,Structure (SMILES),relative growth
1,CCC(=O)CCCCC[C@@H]1NC(=O)[C@H]2CCCCN2C(=O)[C@H]([C@H](C)CC)NC(=O)[C@H](Cc2cn(OC)c3ccccc23)NC1=O,1
2,CO[C@@H]1C[C@@H](C[C@H]2CC[C@H](C)[C@H]([C@@H](C)C(=O)O)O2)O[C@]2(O[C@](C)([C@H]3CC[C@@](C)([C@H]4O[C@@H]([C@H]5O[C@@](O)(CO)[C@H](C)C[C@@H]5C)C[C@@H]4C)O3)C[C@H]2C)[C@@H]1C,0.945
3,O=C1N[C@@H]2C(=C[C@H](O)[C@@H](O)[C@H]2O)c2cc3c(c(O)c21)OCO3,0.913
4,NC(=O)c1cn([C@H]2O[C@@H](CO)[C@H](O)[C@@H]2O)c2ncnc(N)c12,0.892
5,CN1[C@@H]2CC[C@@H]1C[C@H](O)C2 (stereo partly specified),1.01
6,CN1CC(=O)N(c2cccnc2)C[C@]12CCNC2,0.998
7,[O-][n+]1ccccc1[S][Zn][S]c1cccc[n+]1[O-],0.0506 (active)
8,COc1cccc(C2(N)CCCC2)c1,1.02
9,CC(=O)[O][Hg][c]1ccccc1,0.0564 (active)
10,CCn1cc(C(=O)[O-])c(=O)c2cc3c(cc21)OCO3.[K+],0.0482 (active)
11,COc1cccc2c1C(=O)c1c(O)c3c(c(O)c1C2=O)C[C@@](O)(C(=O)CO)C[C@@H]3O[C@H]1C[C@H](N2CCO[C@H](OC)C2)[C@H](O)[C@H](C)O1,0.933
12,CO[C@H]1[C@@H](O)C[C@@H](O[C@H]2[C@@H](O)C[C@@H](O[C@H]3[C@@H](O)C[C@@H](O[C@H]4CC[C@@]5(C)[C@@H](CC[C@H]6[C@@H]5C[C@@H](O)[C@@]5(C)[C@H](C7=CC(=O)OC7)CC[C@@]65O)C4)O[C@@H]3C)O[C@@H]2C)O[C@@H]1C,1
13,COC(=O)C[C@](O)(CCC(C)(C)O)C(=O)O[C@@H]1C(OC)=C[C@]23CCCN2CCc2cc4c(cc2[C@H]13)OCO4,1.02
14,NNc1ccn([C@H]2O[C@@H](CO)[C@@H](O)[C@@H]2O)c(=O)n1,0.394
15,C[C@@H]1O[C@@H](O[C@@H]2C[C@@H](O)[C@]3(CO)[C@H]4[C@H](O)C[C@]5(C)[C@@H](C6=CC(=O)OC6)CC[C@]5(O)[C@@H]4CC[C@]3(O)C2)[C@H](O)[C@H](O)[C@H]1O,0.995
16,CC1OC(OC2C=C3CCC4C(CCC5(C)C(c6ccc(=O)oc6)CCC45O)C3(C)CC2)C(O)C(O)C1O (stereo unspecified),0.977
17,O=c1[nH]c2ccccc2n1C1CCN(Cc2ccc(-c3nc4cc5[nH]cnc5cc4nc3-c3ccccc3)cc2)CC1,1.09
18,C=C(C)[C@H]1CN[C@H](C(=O)O)[C@H]1CC(=O)O,0.978
19,C[C@]12C(=O)OC(=O)[C@]1(C)[C@H]1CC[C@H]2O1,0.97
20,CNC1C(O)C(OC2C(N)CC(N)C(OC3OC(C(C)O)C(O)C(O)C3N)C2O)OCC1(C)O (stereo unspecified),0.0438 (active)
21,O=C1C=C2C(=CCO[C@@H]2O)O1,1
22,CC(=O)OCC1=C(C(=O)O)N2C(=O)[C@@H](NC(=O)CCC[C@@H](N)C(=O)O)[C@@H]2SC1,1.02
23,NCCc1cccc2ccccc12,1
24,Cn1ncnc2c(=O)n(C)c(=O)nc1-2,0.0341 (active)

row,Structure (SMILES),relative growth
1,CC(C)C[C@@H]1C(=O)N2CCC[C@@H]2[C@]2(O)O[C@@](NC(=O)[C@@H]3C=C4c5cccc6[nH]cc(c56)C[C@@H]4N(C)C3)(C(C)C)C(=O)N12,1.04
2,C=CCN1C(=O)NC(=O)/C(=C/c2ccco2)C1=O,0.971
3,COc1ccc(C(CN(C)C)C2(O)CCCCC2)cc1.Cl (stereo unspecified),1.14
4,CN(C)[C@@H]1C(=O)[C@H](C(N)=O)C(=O)[C@@]2(O)C(=O)[C@@H]3C(=O)c4c(O)cccc4[C@@](C)(O)[C@H]3C[C@@H]12,0.182 (active)
5,O=C1CCCC2C3CCCN4CCCC(CN12)C34 (stereo unspecified),1.05
6,CN1C(=O)[C@@]23C[C@]4([C@@]56C[C@]78SS[C@](CO)(C(=O)N7[C@@H]5Nc5ccccc56)N(C)C8=O)c5ccccc5N[C@H]4N2C(=O)[C@@]1(CO)SS3,0.917
7,Cc1nc2c(=O)n(C)c(=O)nc-2n(C)n1,0.0393 (active)
8,CC(=O)N1CCCC[C@]12CCNC2,0.984
9,CCC(N)C(O)c1ccc(O)c(O)c1.Cl (stereo unspecified),0.99
10,Oc1ccc(Cl)cc1Cc1cc(Cl)ccc1O,0.398
11,COP(=O)(OC)C(O)C(Cl)(Cl)Cl (stereo unspecified),0.874
12,C[C@@]1(C(=O)O)[C@H]2CC[C@@H](O2)[C@@]1(C)C(=O)O,0.979
13,CO[C@H]1C[C@H](O[C@H]2CC[C@]3(C=O)[C@H]4CC[C@]5(C)[C@@H](C6=CC(=O)OC6)CC[C@]5(O)[C@@H]4CC[C@]3(O)C2)O[C@H](C)[C@H]1O,0.98
14,CC(=O)OC[C@]12CCC(C)=C[C@H]1O[C@@H]1[C@H](O)[C@@H](OC(C)=O)[C@@]2(C)[C@]12CO2,0.969
15,C[C@@H]1O[C@@H](O[C@H]2CC[C@]3(C=O)[C@H]4CC[C@]5(C)[C@@H](C6=CC(=O)OC6)CC[C@]5(O)[C@@H]4CC[C@]3(O)C2)[C@H](O)[C@H](O)[C@H]1O,1
16,CCC(=O)CCCCC[C@@H]1NC(=O)[C@H]2CCCCN2C(=O)[C@H]([C@@H](C)CC)NC(=O)[C@H](Cc2cn(OC)c3ccccc23)NC1=O,0.957
17,[NH2][Pt]1([NH2])[O]C(=O)C2(CCC2)C(=O)[O]1,0.958
18,CCCCCCCCCCCCCCCC[n+]1ccccc1,0.16 (active)
19,O=[N+]([O-])c1ccc(N(CCO)CCO)c2c1no[n+]2[O-],0.0367 (active)
20,OCCN(CCO)CCO,0.97
21,CC(=O)O[C@H]1C[C@H](O[C@H]2[C@@H](O)C[C@H](O[C@H]3[C@@H](O)C[C@H](O[C@H]4CC[C@@]5(C)[C@@H](CC[C@H]6[C@@H]5C[C@@H](O)[C@]5(C)[C@@H](C7=CC(=O)OC7)CC[C@]65O)C4)O[C@@H]3C)O[C@@H]2C)O[C@H](C)[C@H]1O[C@@H]1O[C@H](CO)[C@@H](O)[C@H](O)[C@H]1O,0.986
22,"CC12CCC3C(CCC4CC(=O)CCC43C)C1CCC2=O (stereo not drawn) [""5alpha-ANDROSTAN-3,17-DIONE""]",0.862
23,NCC(=O)c1ccccc1,1

# Source: the supplement of paper PMC9446081
